Experimental findings from PubChem BioAssay (NCATS) are described below.

SMILES strings stand for the structures. Calls of active or inactive are those of the source. Calls follow the shape of the dose curve; as a rule, active = well fitted curve in the direction sought with a large enough effect; inconclusive = small, poorly fitted or top-dose-only effect, or another doubt; inactive = no such curve, though single readings can be large or run the other way.

This assay deals with Hexokinase-4 (Homo sapiens) + Glucokinase regulatory protein (Homo sapiens) (UniProt P35557+Q14397). The experiment in a line: qHTS assay for inhibitors of recombinant human GCK-GKRP interaction: ADP-Glo assay (AID 743206).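 Also: plate controls were DMSO plus enzyme for no effect and no enzyme for full effect.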 The note with it: ADP-Glo luminescence, 60 min, 0% = vehicle-only wells with enzyme present; series mostly up to 76.9 µM; activity, positive = activation: at the top concentration. The method, boiled down: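 Pin-transferred compounds meet a 15 nM GST-GCK/15 nM FLAG-GKRP/2 uM S6P mix (dispense concentrations). ATP is then added to 0.4 mM final with 5 mM glucose, and the reaction runs 60 min at room temperature. ADP is quantified luminescently.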
Chain of Hexokinase-4 (Homo sapiens) + Glucokinase regulatory protein (Homo sapiens) (P35557 whole entry, looked up): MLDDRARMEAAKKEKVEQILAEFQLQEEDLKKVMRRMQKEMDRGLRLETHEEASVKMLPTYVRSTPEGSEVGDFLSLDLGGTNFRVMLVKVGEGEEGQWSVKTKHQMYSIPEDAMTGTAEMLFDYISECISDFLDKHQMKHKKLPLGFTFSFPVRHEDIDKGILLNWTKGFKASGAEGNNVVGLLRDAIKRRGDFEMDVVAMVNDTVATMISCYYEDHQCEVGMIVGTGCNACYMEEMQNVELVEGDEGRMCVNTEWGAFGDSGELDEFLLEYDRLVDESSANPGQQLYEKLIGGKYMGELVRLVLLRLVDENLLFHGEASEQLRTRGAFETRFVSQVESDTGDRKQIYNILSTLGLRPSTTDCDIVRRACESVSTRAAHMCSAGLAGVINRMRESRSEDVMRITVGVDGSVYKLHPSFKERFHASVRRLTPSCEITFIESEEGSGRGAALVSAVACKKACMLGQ
Chain of Hexokinase-4 (Homo sapiens) + Glucokinase regulatory protein (Homo sapiens) (Q14397 whole entry, looked up): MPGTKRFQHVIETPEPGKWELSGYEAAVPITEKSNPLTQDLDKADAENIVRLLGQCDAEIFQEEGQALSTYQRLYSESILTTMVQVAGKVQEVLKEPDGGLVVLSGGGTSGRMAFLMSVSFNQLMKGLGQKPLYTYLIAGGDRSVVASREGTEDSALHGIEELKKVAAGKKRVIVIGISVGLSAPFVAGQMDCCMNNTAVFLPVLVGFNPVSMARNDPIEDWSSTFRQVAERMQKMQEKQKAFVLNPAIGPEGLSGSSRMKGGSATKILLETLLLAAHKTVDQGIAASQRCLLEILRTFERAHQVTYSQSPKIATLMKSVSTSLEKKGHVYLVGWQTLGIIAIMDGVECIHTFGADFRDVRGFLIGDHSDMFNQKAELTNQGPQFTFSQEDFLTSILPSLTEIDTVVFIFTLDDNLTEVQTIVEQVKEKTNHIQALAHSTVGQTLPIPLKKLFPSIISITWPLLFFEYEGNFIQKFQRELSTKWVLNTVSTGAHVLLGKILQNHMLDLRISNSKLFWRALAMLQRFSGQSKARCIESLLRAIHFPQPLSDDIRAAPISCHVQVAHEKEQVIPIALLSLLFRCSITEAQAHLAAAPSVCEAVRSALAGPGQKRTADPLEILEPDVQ
(qHTS replaces the single test concentration by a dilution series.)
On to `CCN(CC)CCNC(=O)c1cc(S(C)(=O)=O)ccc1OC`, for which the “activity, positive = activation” value is 0.857% (inactive). In the case of `c1cnc(N2CCN(Cc3ccc4c(c3)OCO4)CC2)nc1` it was -1.98% (inactive); in that of `CC[N+](C)(C)c1cccc(O)c1`, 2.59% (inactive). In the case of `CCCCCCCC/C=C\CCCCCCCC(=O)NCc1ccc(O)c(OC)c1` it was 3.84% (inactive); in that of `CCN(CC)CCCN(c1ccccc1)C1Cc2ccccc2C1`, -2.79% (inactive). In the case of `CCn1cc(C(=O)O)c(=O)c2cc3c(cc21)OCO3` it was 0.0029% (inactive); in that of `CN1CCN(C2=Nc3ccccc3Oc3ccc(Cl)cc32)CC1`, -4.75% (inactive); in that of `CC1=NS(=O)(=O)c2cc(Cl)ccc2N1`, -0.904% (inactive).

On to `Cc1nc2sccn2c(=O)c1CCN1CCC(=C(c2ccc(F)cc2)c2ccc(F)cc2)CC1`, for which the “activity, positive = activation” value is 3.51% (inactive).

Take `N[C@@H](COP(=O)(O)O)C(=O)O`: the “activity, positive = activation” value is 4.3% (inactive).

On to `CCN(CC)CCOCCOC(=O)C1(c2ccccc2)CCCC1`, for which the “activity, positive = activation” value was 0.96% (inactive). Then `CC(N=C(NC#N)Nc1ccncc1)C(C)(C)C` (centres undefined), with -1.44% (inactive); and `Fc1ccc(C(c2ccc(F)cc2)N2CCN(C/C=C/c3ccccc3)CC2)cc1`, with 2.01% (inactive). In the case of `FC(F)(F)c1ccccc1-n1ccnc1` it was -2.87% (inactive); in that of `COc1ccc2c(c1OC)C(=O)O[C@@H]2[C@H]1c2c(cc3c(c2OC)OCO3)CCN1C`, 0.929% (inactive); in that of `CCC(=O)c1ccc2c(c1)N(CCCN(C)C)c1ccccc1S2`, 2.56% (inactive). Then `CC(C)NCC(O)c1cc(O)cc(O)c1` (centres undefined), with 5.08% (inactive). For the compound `CC(C)[N+](C)(CCOC(=O)C1c2ccccc2Oc2ccccc21)C(C)C`, the “activity, positive = activation” value was 2.49% (inactive).

As to `COCCc1ccc(OCC(O)CNC(C)C)cc1` (centres undefined), the “activity, positive = activation” value is -0.885% (inactive). Take `CO[C@@]1(NC(=O)CSCC#N)C(=O)N2C(C(=O)O)=C(CSc3nnnn3C)CS[C@@H]21`: the “activity, positive = activation” value was 3.93% (inactive).

As for `CCn1ccnc1CC1COc2ccccc2O1` (centres undefined), the “activity, positive = activation” value was 0.36% (inactive).

As for `CC(C)(C)c1ccc(C(=O)CCCN2CCC(OC(c3ccccc3)c3ccccc3)CC2)cc1`, the “activity, positive = activation” value is 0.766% (inactive).

Take `CCN(CC)CC(=O)Nc1c(C)cccc1C`: the “activity, positive = activation” value was 2.65% (inactive). Then `O=C(O)CP(=O)(O)O`, with 3.34% (inactive); and `CN1CCN(CC(=O)N2c3ccccc3C(=O)Nc3cccnc32)CC1`, with 2.78% (inactive). Then `COc1ccc([C@@H]2Sc3ccccc3N(CCN(C)C)C(=O)[C@@H]2OC(C)=O)cc1`, with 3.22% (inactive); and `CC(=O)Oc1cc(C(C)C)c(OCCN(C)C)cc1C`, with 2.71% (inactive); and `C(=C\c1ccccc1)/CN1CCN(C(c2ccccc2)c2ccccc2)CC1`, with 0.184% (inactive).

For the compound `Cc1cccc(C)c1NC(=O)C(C)N` (centres undefined), the “activity, positive = activation” value was 3.75% (inactive). In the case of `CCOC(=O)C1=C(C)NC(C)=C(C(=O)OC)C1c1cccc(Cl)c1Cl` (centres undefined) it was 1.48% (inactive); in that of `COCCCC/C(=N\OCCN)c1ccc(C(F)(F)F)cc1`, 5.45% (inactive).

Turning to `CC(C)(C)NCC(O)c1cc(O)cc(O)c1` (centres undefined), the “activity, positive = activation” value was 4.83% (inactive). In the case of `Cc1ccc(Cl)c(Nc2ccccc2C(=O)O)c1Cl` it was 5.19% (inactive); in that of `CN(C)C(=O)Oc1ccc[n+](C)c1`, -0.39% (inactive).
